Measured values taken from PubChem BioAssay.
Calls of active or inactive are those of the source. How the calls were made is not given here.

Each compound was assayed against Pantothenate synthetase (Mycobacterium tuberculosis (strain ATCC 25618 / H37Rv)) (UniProt P9WIL5) (assay: Recombinant Mtb pantothenate synthetase (PanC) inhibitors, coupled enzyme, confirmatory (AID 375;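 further: 0% = full reaction with vehicle and 100% = no enzyme background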)). Settings: coupled enzyme assay; at 10 µM, hits give high values.
Sequence of Pantothenate synthetase (Mycobacterium tuberculosis (strain ATCC 25618 / H37Rv)) (P9WIL5 whole entry, looked up): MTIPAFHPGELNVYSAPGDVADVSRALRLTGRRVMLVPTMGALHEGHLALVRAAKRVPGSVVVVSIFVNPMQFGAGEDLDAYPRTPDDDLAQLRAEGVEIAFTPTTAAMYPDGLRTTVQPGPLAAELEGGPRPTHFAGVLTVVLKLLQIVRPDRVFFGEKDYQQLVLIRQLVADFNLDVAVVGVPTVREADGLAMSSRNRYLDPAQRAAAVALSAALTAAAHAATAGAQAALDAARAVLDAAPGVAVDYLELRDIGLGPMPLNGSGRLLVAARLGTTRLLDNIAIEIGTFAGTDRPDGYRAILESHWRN

| Compound | inhibition |
| --- | --- |
| C=CCN=C1SCC(=O)N1S(=O)(=O)c1ccc(C)cc1 | 0% (inactive) |
| COCCn1nnnc1C(c1cc2cc(C)cc(C)c2[nH]c1=O)N1CCN(c2ccccc2F)CC1 (stereo not drawn) | 2% (inactive) |
| CCCCOc1ccc(C(=O)Nc2ccc(N3CCN(C(C)=O)CC3)cc2)cc1 | 0% (inactive) |
| O=C(Nc1ccncc1)C1c2ccccc2Oc2ccccc21 | 0% (inactive) |
| CCN(CC)S(=O)(=O)c1ccc2oc(C(=O)O)c(C)c2c1 | 0% (inactive) |
| CCn1c(SCC(=O)Nc2cc(C)on2)nc2sc3c(c2c1=O)CCCC3 | 0% (inactive) |
| Cc1cc(OCC(=O)N2CCOCC2)cc2oc(=O)c3ccccc3c12 | 0% (inactive) |
| O=C(Nc1cccnc1)c1cc2c(ccc3ccccc32)o1 | 0% (inactive) |
| COC(=O)C(C)Sc1nc2c(c(=O)n(C)c(=O)n2C)n1Cc1cccc(C)c1 (stereo not drawn) | 2% (inactive) |
| CCOc1cc(S(=O)(=O)N2CCC(Cc3ccccc3)CC2)c(OCC)cc1-n1cnnn1 | 7% (inactive) |
| O=C(O)C1CC=CCC1C(=O)Nc1cc(Cl)ccc1Cl (stereo not drawn) | 1% (inactive) |
| COc1cccc2cc(C(=O)N3CCc4ccccc43)c(=O)oc12 | 1% (inactive) |
| COc1ccc(C2=NO[C@@H]3C(=O)N(c4cccc(C)c4C)C(=O)[C@H]23)cc1OC | 1% (inactive) |
| COCCNC(=O)CN1CCN(C(c2ccccc2)c2ccccc2)CC1 | 2% (inactive) |
| O=C(Cn1nc(C(F)(F)F)c2c1CCCC2)NCCN1CCOCC1 | 5% (inactive) |
| c1nc(NCC2CCCO2)c2[nH]cnc2n1 (stereo not drawn) | 0% (inactive) |
| CS(=O)(=O)c1ncc(Cl)c(C(=O)Nc2ccc(N3CCOCC3)cc2)n1 | 2% (inactive) |
| Cc1cc(NC(=O)C2=C(O)c3ccccc3S(=O)(=O)N2C)no1 | 0% (inactive) |
| CCOc1ccc(-c2cc(C(=O)N3CCN(c4ccccn4)CC3)c3ccccc3n2)cc1 | 2% (inactive) |
| CCS(=O)(=O)N1CCCC(C(=O)NCc2ccccc2Cl)C1 (stereo not drawn) | 2% (inactive) |
| COc1cc(OC)cc(-n2nnnc2SCC(=O)N2CCCC2)c1 | 0% (inactive) |
| CNC(=O)CN(c1ccc(C(C)C)cc1)S(C)(=O)=O | 0% (inactive) |
| Cc1cc(C)n(Cc2cc(C)c(Cn3nc(C)cc3C)cc2C)n1 | 3% (inactive) |
